IP6K1 inhibitor – inhibitors of human IP6K1; 140,000 tested, 0.81% active; activity change, % (series mostly up to about 58 µM); IP6K1 kinase, ADP-Glo luminescence, 2 h; active compounds read low; Q92551; in the data active = activity change below about -25%
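ADP-Glo luminescence measures ADP made by human IP6K1 during a 2 h RT reaction with ATP/IP6 (mix at 1.3 mM/130 uM); top library doses 57.5 and 19.1 uM final.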
KDM5B inh – inhibitors of human KDM5B histone demethylase; AID 1347165; 220,000 tested, 2.6% active; KDM5B demethylase, FDH-coupled NADH fluorescence (FDH is formaldehyde dehydrogenase); Q9UGL1; Potency, µM (titrated, usually from 57.7 µM), most hits filed as inhibitors; active = well fitted inhibition curve with a large enough effect; inconclusive = small, poorly fitted or top-dose-only effect; inactive = no such curve, though single readings can be large or run the other way; note: nearly all actives have a fitted effect of over 70% in size
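qHTS format, multiple compound concentrations. Buffer 50 mM HEPES pH 7.5/0.01% Tween-20; 200 nM KDM5BΔAP final; 10 min compound preincubation; substrate-mix levels 12.5 µM peptide, 25 µM α-KG, 0.25 mM NAD⁺; 30 min RT; ΔRFU.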
Large screens that a line does not name were inactive. Sampled rows, rich in hits. Any-hit rate of the full collection: about 2.8%.

O=C(c1ccccc1C(F)(F)F)N1CCc2nc3cc[nH]n3c(=O)c2C1	KDM5B inh 32µM
CCCCCCCCOC(=O)Nc1ccc(C)cc1	none (no result: IP6K1 inhibitor)
Cc1ccc(OCc2nc(C3CN(C(=O)c4n[nH]c5ccccc45)C3)no2)cc1	KDM5B inh inconclusive
Cc1ccccc1S(=O)(=O)N1CCCC(CCC(=O)NC2CC2)C1 (centres undefined)	KDM5B inh 14µM
Cc1ccccc1C(=O)N1CCc2c(nc3cc[nH]n3c2=O)C1	KDM5B inh 28µM
Cc1ccc(CNC(=O)N2CCc3nc(-c4ccccc4)[nH]c3C2)cc1	none (no result: KDM5B inh)
COc1ccccc1CNC(=O)C[C@@H]1c2nc(-c3cccnc3)sc2C[C@@H]2[C@](C)(CO)[C@H](O)CC[C@]21C	KDM5B inh 25µM
COc1ncccc1-c1cnc2[nH]cc(CC(=O)NC3CCOCC3)c2c1	KDM5B inh inconclusive
COc1ccc(C2Cn3nnc(-c4noc(-c5cc(F)ccc5F)n4)c3CO2)cc1 (centres undefined)	KDM5B inh 17.8µM
O=C(NCc1ccsc1)c1nc(-c2ccc(Cl)cc2)c2cnccn12	none
Cc1cc2ccccc2n1CC(=O)N1CCCCCC1	none (no result: IP6K1 inhibitor)
Cc1cccc(-c2ccc3c(c2)C(=O)N2CC[C@H](NS(=O)(=O)c4cccs4)[C@H]2C(=O)N3)c1C	KDM5B inh inconclusive
Cc1ccc(Nc2ccnc(N3CCCC3C(=O)N3CCC(c4ccccc4)CC3)n2)cc1 (centres undefined)	none (no result: KDM5B inh)
O=C(NC1COC1)c1ccc2c(c1)C1(CCN(CC3CC3)C1)CN2Cc1ccccc1 (centres undefined)	KDM5B inh 35µM
O=S(=O)(Cc1cccc(F)c1)Cc1csc(-c2ccccc2)n1	none (no result: IP6K1 inhibitor)
Cc1cccc(-c2ccc3c(c2)C(=O)N2CC[C@H](NC(=O)c4cccs4)C[C@H]2C(=O)N3)c1C	KDM5B inh inconclusive
NC(=O)COc1cccc(C(=O)N2CCC3(CC2)OCCCC3O)c1 (centres undefined)	none
O=C(c1nccc2ccccc12)N1CCc2nc3cc[nH]n3c(=O)c2C1	KDM5B inh inconclusive
O=C(NC1CCN(c2nc3ncccc3o2)CC1)c1cccc(Cl)c1	KDM5B inh 28.2µM
COc1ccccc1-n1nc(-c2c(C)nc3scc(CC(=O)NCc4ccco4)n3c2=O)cc1C	KDM5B inh 28.2µM
CC(C)n1cc2cc(C(=O)NCc3ccccn3)sc2c1	KDM5B inh 25.1µM
COc1ccccc1-c1cc(C(=O)NCCCc2ccccc2)nn2cnnc12	none (no result: KDM5B inh)
O=C(NCc1nnc2ccc(-c3ccc(Cl)cc3)nn12)C1(c2ccccc2)CC1	KDM5B inh 20µM
O=C(c1ccccc1F)N1CCC(C(=O)N2CCC(c3nc4ccncc4[nH]3)C2)CC1 (centres undefined)	none (no result: KDM5B inh)
O=C(N[C@H]1CCN2C(=O)c3cc(-c4ccccc4)ccc3NC(=O)[C@H]12)C1CCCC1	none
Cc1ccc(C)c(C(=O)NCc2nnc3ccc(-c4ccc(C)c(C)c4)nn23)c1	KDM5B inh 14µM
Cc1ccc(NC(=O)c2cc3n(n2)CC(c2ccc(Cl)cc2)OC3)c(Cl)c1 (centres undefined)	KDM5B inh 17.8µM
N#C/C(=C/c1ccc(F)cc1)C(=O)c1c[nH]c2cc(F)ccc12	none (no result: IP6K1 inhibitor)
COc1ccccc1N1CCN(C(=O)CCSCc2ccccc2F)CC1	none
COc1ccc(C(NC(=O)c2sc(-c3ccsc3)nc2C)c2nccn2C)cc1 (centres undefined)	none (no result: IP6K1 inhibitor)
CC(=O)N1CCCC(CNc2nccc(-c3c(C)nn(C)c3C)n2)C1 (centres undefined)	KDM5B inh 28.2µM
COCCCNC(=O)C1CCN(c2nccc(Nc3ccccc3F)n2)CC1	none (no result: KDM5B inh)
CCc1cc(C(=O)Nc2ccccc2C#N)cs1	none (no result: IP6K1 inhibitor)
CC(C)(C)C(=O)NC1CCN(c2nc3ncccc3o2)CC1	KDM5B inh 25.1µM
COc1ccc2c(C)c(-c3nc(C4CCOC4)no3)oc2c1 (centres undefined)	KDM5B inh 32µM
COc1ccc(-c2cc3nc4c(c(=O)n3[nH]2)CN(S(=O)(=O)c2cccs2)CC4)cc1	KDM5B inh inconclusive
CCOCCCNC(=O)c1c(C)noc1-c1cc(OC)c(OC)c(OC)c1	KDM5B inh 28.2µM
COc1ccccc1C(=O)Nc1ccnn1C1CCN(c2nccc(N)n2)CC1	KDM5B inh inconclusive
COc1ccc(-c2cc(-c3ccc([S+](C)(=O)[O-])cc3)cn3cncc23)cc1	none
CCOc1ccccc1CN1CCC2(CCN(CCc3ccc(OC)cc3)CC2)Oc2ccccc21	KDM5B inh inconclusive
CN(C(=O)c1cc(-c2ccccc2C(F)(F)F)nc2c1cnn2C)c1ccccc1	none (no result: KDM5B inh)
O=C(Nc1cc2c(cc1C(O)c1ccc(Br)cc1)OCCO2)c1ccc(F)cc1 (centres undefined)	none (no result: IP6K1 inhibitor)
O=C1CCCCC(CNC(=O)c2ccccc2F)N1 (centres undefined)	none
O=C(Cn1cnnn1)N1CCC(c2nccn2Cc2cccnc2)CC1	KDM5B inh inconclusive
COc1ccc(F)cc1-c1ccc(CN2CCC(NC(=O)c3ccc(C(F)(F)F)cc3)C2)cc1 (centres undefined)	none (no result: KDM5B inh)

Assay outcomes deposited in PubChem by National Center for Advancing Translational Sciences (NCATS).
